Screening data as filed in PubChem.
This is one part of a sample in which hits are shown more often than they occur.
NTMT1 inhibitor – Primary qHTS for Inhibitors of N-terminal methyltransferase 1 (NTMT1): MTaseGlo Assay; AID 1645870, 2021; Potency, µM (top dose mostly 114 µM), most hits filed as inhibitors; NTMT1 MTase-Glo SAH luminescence, purified enzyme; 59,000 compounds, 2.5% hits; N-terminal Xaa-Pro-Lys N-methyltransferase 1 (Homo sapiens), Q9BV86; also: nearly all actives have a fitted effect of over 65% in size
GALC G270D up – A Novel Cell-Based Assay to Identify Small Molecules for B -Galactocerebrosidase | P54803 | Potency, µM (highest dose often 57.5 µM), usual class: activators | 45,000 compounds, 0.1% hits | 145M-Twi-hGALC-G270D cells (Twitcher mouse brain line with human GALC G270D), HMU-beta-Gal fluorescence, 48 h | AID 1159614, 2016; also: nearly all actives have a fitted effect of over 65% in size
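Fluorescence readout: HMU-β-gal cleavage by mutant GALC (0.1 mM final, citrate/phosphate pH 5.2 with 1 mg/mL taurocholate), stopped with carbonate/bicarbonate plus Triton X-100. Cells: murine Twitcher 145M-Twi expressing human G270D GALC; qHTS for activators.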
FH mod – Identification of activators of human fumarate hydratase by quantitative high-throughput screening; Fumarate hydratase, mitochondrial (Homo sapiens), P07954; FH coupled MDH/diaphorase resazurin fluorescence, 15 min; Potency, µM (series often up to 79.9 µM), hits mostly inhibitors; 54,000 compounds, 0.22% hits; also: the screen sought activators but most active calls are inhibition curves; nearly all actives have a fitted effect of over 45% in size
Target sequence (P07954 whole entry, looked up): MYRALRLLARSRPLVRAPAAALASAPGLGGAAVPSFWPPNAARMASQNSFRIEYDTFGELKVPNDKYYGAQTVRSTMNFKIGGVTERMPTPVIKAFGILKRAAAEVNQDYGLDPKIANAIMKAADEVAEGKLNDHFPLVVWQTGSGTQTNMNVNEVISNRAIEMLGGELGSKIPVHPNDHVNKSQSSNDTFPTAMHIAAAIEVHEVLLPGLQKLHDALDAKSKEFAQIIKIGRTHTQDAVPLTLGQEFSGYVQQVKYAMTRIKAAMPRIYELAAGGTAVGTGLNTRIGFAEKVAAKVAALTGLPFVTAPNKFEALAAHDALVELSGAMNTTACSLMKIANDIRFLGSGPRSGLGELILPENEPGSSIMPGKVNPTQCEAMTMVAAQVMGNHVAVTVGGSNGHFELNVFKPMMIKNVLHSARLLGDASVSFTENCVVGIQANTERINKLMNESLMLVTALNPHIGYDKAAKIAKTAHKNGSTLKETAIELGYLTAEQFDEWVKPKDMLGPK
Hits are given with their value; 0 = inactive; ? = inconclusive; - = no result shown; ! = a repeat was not active; [ ] = another dose, or the depositor's remark. Calls follow the shape of the dose curve; as a rule, active = well fitted curve in the direction sought with a large enough effect; inconclusive = small, poorly fitted or top-dose-only effect, or another doubt; inactive = no such curve, though single readings can be large; an effect the other way counts as inactive or inconclusive.

SMILES	NTMT1 inhibitor	GALC G270D up	FH mod
COc1ccc(C)cc1NC(=O)CCS(=O)(=O)c1cc2c3c(c1)CCN3C(=O)CC2	44.7µM	0	0
CN(C)CCCNc1c2ccccc2nc2c1[nH]c1ccccc12	35.5µM	-	0
COc1ccc2cc1Oc1cc3c(cc1OC)CC[N+](C)(C)[C@H]3Cc1ccc(cc1)Oc1c(OC)c(OC)cc3c1[C@@H](C2)[N+](C)(C)CC3	12.6µM	0	0
CN(CCOc1ccc(C[C@H](Nc2ccccc2C(=O)c2ccccc2)C(=O)O)cc1)c1ccccn1	79.4µM!	-	-
Cc1nnc(-c2ccc3occ(-c4ccc(S(C)=O)cc4)c3c2)o1 (stereo unspecified)	0	-	0
C=C(C)C1CC(O)C(C)C12CC(O)C1(C)OC1C2O (stereo unspecified)	0	-	?
Cc1cc(-c2nnc3n2CCCCC3)c(C)n1-c1ccc([N+](=O)[O-])cc1	0	-	-
Cc1cccc(-n2cnc3cc(C(=O)NC(C)(C)C)ccc32)c1	0	-	-
COc1ccccc1NC(=O)C1=C(C)Nc2nc(SCc3ccccc3)nn2C1c1ccncc1 (stereo unspecified)	0	0	0
O=C(Nc1ccc(C(=O)N2CCCCC2)cc1)c1nsc2ccccc12	14µM	0	0
Cc1ccc(-c2nc3cccc(C)n3c2Nc2ccc3c(c2)OCO3)o1	?	0	0
CCOC(=O)NNc1nncc2ccccc12	0	0	0
CC(C)CCC1(O)C(=O)C(C)(C)C(O[C@@H]2O[C@H](CO)[C@@H](O)[C@H](O)[C@H]2O)C(C)(C)C1O (stereo partly specified)	0	-	0
CCOc1ccc(NC(=O)c2sc3nc4c(cc3c2N)CCCCCC4)cc1	0	0	0
CCC(NC(=O)CC(NC(=O)C(CO)NC(=O)C(CC)NC(=O)c1ccc[nH]1)c1ccccc1)C(=O)O (stereo unspecified)	0[12.6 µM]	-	0
CCOC(=O)N1CCC(NC(=O)c2cnn(-c3cccc(Cl)c3C)c2C2CCN(C(=O)OC(C)(C)C)CC2)CC1	0	0	0
CC(C)(C)C1CCc2oc3ccc(NS(=O)(=O)c4ccc(C(=O)O)cc4)cc3c2C1 (stereo unspecified)	50µM	0	?
CC(=O)[C@]1(N)Cc2c(O)c3c(c(O)c2[C@@H](O[C@H]2C[C@H](O)[C@H](O)CO2)C1)C(=O)c1ccccc1C3=O	0	-	-
Cc1ccc(NC(=O)c2cnc(N3CCCCC3)c3ccccc23)c(C)c1	0	0	0
Cc1ccc(OCCn2c(CCNC(=O)c3cccc4ccccc34)nc3ccccc32)cc1	0	-	-
C=C1C[C@H]2C=Nc3cc(OCCCOc4cc5c(cc4OC)C(=O)N4CC(=C)C[C@H]4C=N5)c(OC)cc3C(=O)N2C1	0	-	-
CC(Cc1ccc(O)c(O)c1)(NN)C(=O)O (stereo unspecified)	13.6µM!	-	0
COc1cccc(/C=C/c2nc(C#N)c(N(C)Cc3ccccc3)o2)c1	0	25.1µM	0
COc1ncc(Nc2ncc(C(C)N3CCN(S(C)(=O)=O)CC3)cc2-c2nc(C)nc(N)n2)cc1F (stereo unspecified)	0	-	-
Cc1nc(NC(=O)N2CCCC2C(N)=O)sc1-c1ccnc(C(C)(C)C(F)(F)F)c1 (stereo unspecified)	44.7µM	-	0
SMILES	NTMT1 inhibitor	GALC G270D up	FH mod
CC1=CC(=O)C2C(C)(C)CCCC2(C)C12CCC1(COC(=O)C1)O2 (stereo unspecified)	0	-	?
NC(=O)C1=CN(C2OC(COP(=O)(O)OP(=O)(O)OC[C@H]3O[C@@H](n4cnc5c(N)ncnc54)[C@H](OP(=O)(O)O)C3O)C(O)C2O)C=CC1 (stereo partly specified)	-	-	0
Cc1ccc(S(=O)(=O)Nc2nc3n(n2)C(c2ccc(Cl)cc2)C=C(c2ccccc2)N3)cc1 (stereo unspecified)	35.5µM	0	?
CCCNC(=O)CCc1c(C)nc2nc(-c3cc(OC)cc(OC)c3)nn2c1C	0	0	0
Cc1c(P(=O)(c2ccccc2)c2ccccc2)c2ccccc2n1C	79.4µM	-	-
C=CC(=O)N1C[C@H](Nc2ncnc3[nH]ccc23)CC[C@@H]1C	0	-	-
Cc1cnc(NC(=O)c2cc(Oc3cnc(C(=O)N(C)C)nc3)c3cc(C)oc3c2)cn1	0	-	-
CCc1nc(SC)ncc1C(=O)N1CCN(c2cc(C)ccc2C)CC1	89.1µM	0	0
CC1=CC2/C=C(\C)CC[C@@H](O)[C@@H](O)[C@@H]3O[C@@H]3C(=O)[C@]23C(=O)N[C@@H](CC(C)C)[C@@H]3[C@@H]1C (stereo partly specified)	0	-	0
Cc1[nH]c(C=C2C(=O)Nc3ccc(S(=O)(=O)Cc4c(Cl)cccc4Cl)cc32)c(C)c1C(=O)N1CCC[C@H]1CN1CCCC1	6.8µM	-	0
Cc1cc2oc(=O)c(CC(=O)O)c(C)c2c2occ(-c3ccccc3)c12	28µM	0	0
CC(=O)Nc1sc2c(c1-c1ccc(F)cc1)CCNC2	0	-	-
Nc1nc(-n2cc(C(=O)O)c(=O)c3cc(F)c(N4CC(O)C4)c(Cl)c32)c(F)cc1F	0	-	0
CCOc1ccc(Nc2ncnc3c2nc2n3CCCC2)cc1	?	0	0
CN(C(=O)CNC(=O)/C=C/c1cccc(Cl)c1)C1CCS(=O)(=O)CC1	0	-	-
N#CC1=C2SCN(C3CCCCC3)CN2C(=O)CC1c1c(F)cccc1Cl (stereo unspecified)	31.6µM	0	0
O=[S+]([O-])(Nc1nccs1)c1ccc(NCc2cccc(Cl)c2)cc1	0	-	-
Cc1cn([C@H]2C[C@H](N[S+](=O)([O-])Cc3ccccc3)[C@@H](CO)O2)c(=O)[nH]c1=O	0	-	-
COCc1c(Cl)ccc2c1CC[C@H]2c1ncc[nH]1	0	-	0
O=C(Nc1cccc(Cc2ccccc2)n1)c1ccc(-c2cccc([N+](=O)[O-])c2)o1	0	-	-
C=CC(=O)Nc1cc(N2CCN(CC)CC2)ccc1Nc1cc(N(C)C(=O)Nc2c(Cl)c(OC)cc(OC)c2Cl)ncn1	0	-	-
Cc1oc(-c2ccc(Cl)cc2)nc1CS(=O)CC(=O)NCc1ccc(Cl)cc1 (stereo unspecified)	0	0	0
Cc1nc(CN=C2NC3=C(C(=O)CCC3)C(c3[nH]ncc3Cl)N2)cs1 (stereo unspecified)	0	-	-
CC(C)c1c2cc(-c3ccnc(NC4CCC(NC5CCOCC5)CC4)n3)ccc2nn1C (stereo unspecified)	45µM	-	0
Cc1ccc(-c2ccc(=O)n(CC(=O)NCCCc3ccccc3)n2)cc1	0	-	-
CN1CCC(CNc2ccc3ncc(-c4cccc(OC(F)(F)F)c4)n3n2)CC1	16µM	-	?
COc1ccc(NC(=O)c2cnc(N3CCOCC3)c3ccccc23)cc1OC	0	0	0
